# In the supplement of paper PMC8728848:
# The entries come from a sample that favours the strongest signals as a whole.
# B1: CTMLA2 (Anopheles gambiae), Q7Q7F8 (protein)
# chain: MNLMITILIAVITVVRGDLSVPKTVDDILQQNPCLCPCKPFEEKEYFIPISRTSDWFGAVAYCHSVGMELAEVLNEDEARAMGEVIAEEESDSDDEFYWIGANDLGVQGTYRWALAGRPVLYSQWAAGEPNHARGENGQQPAERCVAVAMDKYEWNDFQCTQQKPFICQQFRKH
# How the values were obtained:
# Test in all cases: glycan array binding signal (z-score within array); higher = stronger binding
# Settings in all cases: glycan notation: IUPAC condensed, linker removed
# Fuc(a1-2)Gal(b1-4)Glc = target: Fuc(a1-2)Gal(b1-4)Glc
# Outline: (§1)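 The binding signal is a Z-score computed within each array. Data were drawn from 3228 arrays in the Consortium for Functional Glycomics database, restricted to those with a known protein sequence. Scores were averaged over arrays of the same protein sequence at different concentrations or buffers, and over linkers, and negative values can be taken as non-binding.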
# [1] = target: Fuc(a1-2)Gal(b1-4)GlcNAc(b1-3)Gal(b1-4)GlcNAc
# Outline: as §1
# [2] = target: Fuc(a1-2)Gal(b1-4)[Fuc(a1-3)]GlcNAc
# Outline: as §1
# [3] = target: Fuc(a1-2)[GalNAc(a1-3)]Gal(b1-4)[Fuc(a1-3)]GlcNAc
# Outline: as §1
# [4] = target: Fuc(a1-3)[Gal(b1-4)]GlcNAc(b1-4)Gal(b1-4)[Fuc(a1-3)]GlcNAc(b1-4)Gal(b1-4)[Fuc(a1-3)]GlcNAc
# Outline: as §1
# Gal(a1-3)GalNAc = target: Gal(a1-3)GalNAc
# Outline: as §1
# [5] = target: Gal(b1-3)GlcNAc(b1-3)Gal(b1-4)Glc
# Outline: as §1
# [6] = target: Gal(b1-3)GlcNAc(b1-3)Gal(b1-4)GlcNAc
# Outline: as §1
# [7] = target: Gal(b1-3)[Fuc(a1-4)]GlcNAc(b1-3)Gal(b1-4)[Fuc(a1-3)]GlcNAc
# Outline: as §1
# [8] = target: Gal(b1-3)[Neu5Ac(a2-6)]GalNAc
# Outline: as §1
# [9] = target: Gal(b1-3)[Neu5Ac(a2-6)]GlcNAc(b1-6)Gal(b1-4)Glc
# Outline: as §1
# Gal(b1-4)GlcNAc = target: Gal(b1-4)GlcNAc
# Outline: as §1
# [10] = target: Gal(b1-4)GlcNAc(b1-3)[Gal(b1-4)GlcNAc(b1-6)]GalNAc
# Outline: as §1
# Gal3S(b1-3)GlcNAc = target: Gal3S(b1-3)GlcNAc
# Outline: as §1
# Gal3S6S(b1-4)GlcNAc = target: Gal3S6S(b1-4)GlcNAc
# Outline: as §1
# [11] = target: GlcNAc(b1-3)Gal(b1-3)GalNAc
# Outline: as §1
# [12] = target: GlcNAc(b1-3)[GlcNAc(b1-6)]GlcNAc(b1-4)GlcNAc
# Outline: as §1
# [13] = target: Neu5Ac(a2-3)Gal(b1-3)GalNAc
# Outline: as §1
# [14] = target: Neu5Ac(a2-3)Gal(b1-3)GalNAc(b1-3)Gal(b1-4)GlcNAc
# Outline: as §1
# [15] = target: Neu5Ac(a2-3)Gal(b1-3)[Fuc(a1-4)]GlcNAc(b1-3)Gal(b1-4)[Fuc(a1-3)]GlcNAc
# Outline: as §1
# [16] = target: Neu5Ac(a2-3)Gal6S(b1-4)[Fuc(a1-3)]GlcNAc
# Outline: as §1
# [17] = target: Neu5Ac(a2-3)[GalNAc(b1-4)]Gal(b1-4)Glc
# Outline: as §1
# Neu5Ac(a2-8)Neu5Ac = target: Neu5Ac(a2-8)Neu5Ac
# Outline: as §1
binder,measurement,setting,value
B1,glycan array binding signal (z-score),Fuc(a1-2)Gal(b1-4)Glc,0.14
same,glycan array binding signal (z-score),[1],-0.253
same,glycan array binding signal (z-score),[2],-0.269
same,glycan array binding signal (z-score),[3],0.192
same,glycan array binding signal (z-score),[4],-0.011
same,glycan array binding signal (z-score),Gal(a1-3)GalNAc,0.077
same,glycan array binding signal (z-score),[5],4.14
same,glycan array binding signal (z-score),[6],-0.58
same,glycan array binding signal (z-score),[7],-0.224
same,glycan array binding signal (z-score),[8],-0.277
same,glycan array binding signal (z-score),[9],-0.49
same,glycan array binding signal (z-score),Gal(b1-4)GlcNAc,-0.338
same,glycan array binding signal (z-score),[10],0.036
same,glycan array binding signal (z-score),Gal3S(b1-3)GlcNAc,1.6
same,glycan array binding signal (z-score),Gal3S6S(b1-4)GlcNAc,1.36
same,glycan array binding signal (z-score),[11],1.18
same,glycan array binding signal (z-score),[12],0.928
same,glycan array binding signal (z-score),[13],-0.51
same,glycan array binding signal (z-score),[14],0.102
same,glycan array binding signal (z-score),[15],-0.129
same,glycan array binding signal (z-score),[16],-0.274
same,glycan array binding signal (z-score),[17],-0.435
same,glycan array binding signal (z-score),Neu5Ac(a2-8)Neu5Ac,-0.246
